Assay results from PubChem BioAssay AID743286 (National Center for Advancing Translational Sciences (NCATS), 2014).
Among all 1,100 compounds or so, about 340 (31%) were called active. About 40% were inconclusive and are not listed. Not all results are given here. A number with no mark means an inactive call. Calls come from the whole dose curve; as a rule, active = well fitted inhibition curve with a large enough effect; inconclusive = small, poorly fitted or top-dose-only effect; inactive = flat fitted curve, though single readings scatter.

Biological target: Phosphatidylinositol 5-phosphate 4-kinase type-2 alpha (Homo sapiens) (UniProt P48426)
Assay: qHTS for Inhibitors of PI5P4K: Confirmation in Primary Assay; note: nearly all actives have a fitted effect of over 65% in size
Conditions: PI5P4Kalpha enzyme, ADP-Glo luminescence, 60 min; series mostly up to 76.9 µM; activity change, negative = inhibition: at the top concentration
In short: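 ADP-Glo luminescence end-point quantifies ADP from 60-min room-temperature turnover of PI5P by PI5P4Kα. ATP 5 µM final; buffer 0.038 M HEPES pH 7.4, 0.28 mM EGTA, 0.1% CHAPS, 5% DMSO.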
% is set by controls: 0 for no effect and ±100 for the full control effect; potency is the fitted concentration of half-maximal effect.

Sequence of Phosphatidylinositol 5-phosphate 4-kinase type-2 alpha (Homo sapiens) (P48426 whole entry, looked up): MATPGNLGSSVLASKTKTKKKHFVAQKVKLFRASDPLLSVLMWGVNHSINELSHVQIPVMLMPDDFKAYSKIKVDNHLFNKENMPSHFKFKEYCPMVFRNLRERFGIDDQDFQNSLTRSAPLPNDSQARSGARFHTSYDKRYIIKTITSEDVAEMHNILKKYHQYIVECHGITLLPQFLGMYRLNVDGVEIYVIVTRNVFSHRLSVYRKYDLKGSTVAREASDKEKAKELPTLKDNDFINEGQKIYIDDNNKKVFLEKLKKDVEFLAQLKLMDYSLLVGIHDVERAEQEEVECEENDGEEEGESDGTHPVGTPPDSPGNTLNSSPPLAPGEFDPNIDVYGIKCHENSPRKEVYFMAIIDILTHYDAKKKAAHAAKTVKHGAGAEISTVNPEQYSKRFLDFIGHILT

| Compound | Potency | activity change, negative = inhibition |
| --- | --- | --- |
| CC[C@]12c3[nH]c4cc(-c5ccco5)ccc4c3CCN1C(=O)[C@@H](CC(=O)NCCC1=CCCCC1)C[C@@H]2C(=O)N1CCN(C(=O)c2ccco2)CC1 |  | -10.8% |
| O=C(NCCCCc1ccccc1)c1cccc(NC(=O)C2CC2)c1 |  | -6.66% |
| Cn1c(=O)c2c(-c3ccccc3)n(-c3cccc(O)c3)cc2n(C)c1=O |  | -7.76% |
| O=S1(=O)CC(N2CCSCC2)CN1Cc1cn(Cc2ccc(F)cc2)nn1 (configuration not stated) |  | 0.289% |
| COCc1ccc2oc(C(=O)O)cc2c1 |  | -11.2% |
| O=C(Cn1cnc2scc(-c3cccc([N+](=O)[O-])c3)c2c1=O)NCc1ccco1 | 11.2 µM (active) |  |
| Cc1oc(-c2ccc(Cl)cc2)cc1C(=O)N1CCC1(C)C(=O)O (configuration not stated) |  | -17.1% |
| CCCCc1c(Cc2ccccc2)ncn1CCc1ccccc1OC |  | 10.2% |
| O=C(CSc1nncn1-c1ccccc1)Nc1ccc(N2CCOCC2)cc1 |  | -6.25% |
| CCOC(=O)C1CCCN(C(=O)c2cc(-c3ccco3)nc3ccccc23)C1 (configuration not stated) | 3.16 µM (active) |  |
| COc1cccc(CNc2nc(NC(C)C)nc3ccsc23)c1 |  | 0.0638% |
| COC(=O)CNC(=O)C1Cc2ccccc2CN1S(=O)(=O)c1cccs1 (configuration not stated) |  | -1.95% |
| Nc1nc(Nc2ccccc2F)sc1C(=O)c1ccccc1 | 14.1 µM (active) |  |
| CC1(C)Cc2cccc(OCC(=O)NCCOc3ccccc3)c2O1 |  | -1.33% |
| N#Cc1c(SCC(=O)Nc2nc3ccccc3s2)sc2c(O)cc(=O)[nH]c12 | 6.31 µM (active) |  |
| O=S(=O)(Nc1ccc(-c2nc3cccnc3s2)cc1)c1ccc(Cl)s1 | 14.1 µM (active) |  |
| CCCCC(=O)N(Cc1ccc2c(c1)OCO2)Cc1nc2ccccc2c(=O)[nH]1 |  | -1.7% |
| CCNC(=O)COC(=O)c1cc(-c2ccco2)nc2ccccc12 | 14.1 µM (active) |  |
| NS(=O)(=O)c1ccc2c(c1)C1C=CCC1C(C1CC=CCC1)N2 (configuration not stated) | 28.2 µM (active) |  |
| Cc1cc(-c2nc3c4c5c(sc4[nH]c(=O)n3n2)CCC5)c(C)o1 | 15.8 µM (active) |  |
| CCCn1c(N)c(N(CCOC)C(=O)c2cc(-c3ccco3)nc3ccccc23)c(=O)[nH]c1=O |  | -19% |

| Compound | Potency | activity change, negative = inhibition |
| --- | --- | --- |
| O=C(NCC1CCCCC1)c1cccc([N+](=O)[O-])c1 |  | -1.06% |
| O=C(Nc1cccc(S(=O)(=O)NC2=NCCC2)c1)c1cc(-c2ccco2)nc2ccccc12 | 2.51 µM (active) |  |
| CCN1CCN(Cc2ccc(NC(=O)c3cc(NC(=O)c4cc5cccc(OC)c5o4)cc(OC)c3)cc2C(F)(F)F)CC1 | 25.1 µM (active) |  |
| N#Cc1c(NC(=O)CSc2ncnc3sccc23)oc(-c2ccco2)c1-c1ccco1 | 17.8 µM (active) |  |
| O=S(=O)(c1ccc2nc(-c3ccco3)c(-c3ccco3)nc2c1)N1CCOCC1 | 15.8 µM (active) |  |
| COc1ccc2nc(-c3ccco3)c(-c3ccco3)nc2c1 | 10 µM (active) |  |
| CC1CCCCN1C(=O)Cn1cnc2cc([N+](=O)[O-])ccc2c1=O (configuration not stated) |  | -5.4% |
| C[C@H]1CN=C(Nc2ccccc2)N1CCCC1CCCCC1 |  | -0.725% |
| CCO[C@@H]1OC(C(=O)NCc2ccccc2)=C[C@H](C(C)(C)C)[C@H]1CCCO |  | 3.67% |
| CCc1cc(=O)oc2cc(C)c(CN3CCCCC3)c(O)c12 |  | -23.8% |
| C[C@H](CO)N1C[C@H](C)[C@@H](CN(C)S(=O)(=O)c2ccc3c(c2)OCCCO3)OCc2cnnn2CCCC1=O |  | 0.696% |
| CCN1CCN(C(=O)Cn2nc(-c3ccc(Cl)cc3)ccc2=O)CC1 |  | 7.36% |
| CCOC(=O)[C@]12CCCC=C1N(Cc1ccccc1)C(=O)[C@H](CC(=O)NCCCOC)C2 |  | -0.167% |
| COCCn1nnnc1C(c1cc2cc(OC)c(OC)cc2[nH]c1=O)N1CCN(c2ccc(O)cc2)CC1 (configuration not stated) |  | -13.5% |
| Cc1ccc2cc(CCl)c(Cl)nc2c1 |  | -0.529% |
| Cc1cc(NC(=O)CSc2sc3c(O)cc(=O)[nH]c3c2C#N)ccc1Br | 8.91 µM (active) |  |
| O=C(CSc1nc(-c2ccccc2)cc(=O)[nH]1)N1CCc2ccccc21 |  | 1.95% |
| CCOC(=O)N1CCN(C(=O)CCS(=O)(=O)c2ccc3c(c2)CCN3C(=O)CC)CC1 |  | 4.08% |
| O=C(CSc1ncnc2sc3c(c12)CCC3)N1CCOCC1 |  | -28.5% |
| O=c1[nH]c(N2CCOCC2)cc2ccccc12 |  | 1.03% |
| Cc1ccc2c(CC(=O)OCC(=O)N(CC(C)C)c3c(N)n(Cc4ccccc4)c(=O)[nH]c3=O)coc2c1 |  | -22.2% |

| Compound | Potency | activity change, negative = inhibition |
| --- | --- | --- |
| O=C(NCc1cc([N+](=O)[O-])ccc1O)c1cccc(NS(=O)(=O)c2ccccc2)c1 | 14.1 µM (active) |  |
| CCOC(=O)c1cnc2cc(C)ccn2c1=O |  | 0.0355% |
| CN(CC(=O)Nc1cccc(F)c1)C(=O)c1cccc(-n2cccc2)c1 | 10 µM (active) |  |
| Cc1cccc(N=c2oc3cc(O)ccc3cc2C(N)=O)c1 | 14.1 µM (active) |  |
| COc1ccc(N2CSC3=C(C#N)C(c4cccc(OC)c4OC)CC(=O)N3C2)cc1 (configuration not stated) | 7.08 µM (active) |  |
| CCc1ccc(N2CSC3=C(C#N)C(c4cccs4)CC(=O)N3C2)cc1 (configuration not stated) | 12.6 µM (active) |  |
| COc1cc(Br)cc(CNc2ccc(F)c([N+](=O)[O-])c2)c1O |  | 4.43% |
| CC1(C(=O)NS(=O)(=O)C2CC2)CCN(C(=O)c2ccccc2F)C1 (configuration not stated) |  | -6.44% |
| O=C(NCCN1CCN(c2ccccc2)CC1)C1CCCN(S(=O)(=O)c2cnc[nH]2)C1 (configuration not stated) |  | 3.17% |
| Clc1ccc2nc(CSc3nc4ccccc4o3)cn2c1 |  | 3.79% |
| Clc1ccc2nc(-c3ccco3)c(Cc3ccccc3)n2c1 |  | -25.6% |
| CCCCC1=CC2=CC(=O)C(C)(OC(=O)C3CCCC3)C(=O)C2=CO1 (configuration not stated) | 15.8 µM (active) |  |
| COc1ccc(Br)cc1C(=O)Nc1cccc(NC(=O)c2ccco2)c1 |  | -7.07% |
| O=C(CSc1n[nH]c(-c2cccnc2)n1)OC1CCCCC1 |  | -6.36% |
| COc1ccc(OC)c(NC(=O)COC(=O)c2cc3c(s2)CCC3)c1 | 12.6 µM (active) |  |
| CCOc1ccc(C(Nc2cccnc2)c2cc(Cl)c3cccnc3c2O)cc1 (configuration not stated) | 6.31 µM (active) |  |
| O=c1oc2cc(O)ccc2cc1-c1ccc(F)cc1 |  | -21.3% |
| O=S(=O)(c1ccccc1)c1nc(-c2ccco2)oc1N1CCCCCC1 |  | -3.6% |
| O=C(Nc1ccc(O)c2c(=O)cc(-c3ccccc3Cl)oc12)c1ccc(Cl)c(Cl)c1 |  | -1.44% |
| COC(=O)c1c[nH]c(=O)c2ccccc12 |  | 3.61% |
